MCF10A rereplic = DNA re-replication induction in MCF 10a cells. hit rate 2.9% among 350,000. MCF 10A DNA re-replication, Hoechst nuclear intensity, 48 h. Potency, µM (highest dose often 46.1 µM), hits mostly activators; further: nearly all actives have a fitted effect of over 50% in size
SW480 rereplic = induces DNA re-replication in SW480 colon adenocarcinoma cells. hit rate 1.8% among 340,000. Potency, µM (top dose mostly 46.1 µM), hits mostly activators. SW480 DNA re-replication, Hoechst DNA content imaging, 48 h; further: nearly all actives have a fitted effect of over 55% in size
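First, 250 cells per well were seeded. Next, compound or vehicle (23 nL) was pinned in, plates sat 48 hr at 37 C. Finally Hoechst was added for 40 min before fluorescence scanning.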
KB-3-1 cytotox = KB-3-1 parental cell cytotoxicity; KB-3-1 viability, CellTiter-Glo ATP luminescence, 72 h; Potency, µM (series often up to 46.1 µM), usual class: cytotoxic; hit rate 1.4% among 400,000; further: nearly all actives have a fitted effect of over 60% in size
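Here the drug-naive KB-3-1 line serves as comparator for MDR sub-line selectivity; cells received compound titrations, 72 h at 37 °C, then CellTiter-Glo readout.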
PINK1 expr mod = changes PINK1 expression. PINK1 immunofluorescence, high-content cytometry, 24 h. hit rate 0.2% among 410,000. Potency, µM (top dose mostly 76.6 µM), actives largely listed as activators; active means well fitted activation curve with a large enough effect; inconclusive means small, poorly fitted or top-dose-only effect; cell line not stated here; further: nearly all actives have a fitted effect of over 65% in size
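A stable cell line was treated with compounds at 5 concentrations for 24 hours, with CCCP as control. PINK1 levels and mitochondrial localization were measured by immunofluorescence with mitochondrial, cell and nuclear markers after fixation, read by laser-scanning cytometry.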
KB-V1 cytotox = kills drug-selected multidrug resistant KB-V1 cells; KB-V1 MDR cells viability, CellTiter-Glo, 72 h; Potency, µM (doses to about 46.1 µM), actives largely listed as cytotoxic; hit rate 3.4% among 400,000; AID 1347076; further: nearly all actives have a fitted effect of over 60% in size
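Luminescent ATP read-out (CellTiter-Glo, 10 min) measures survival of drug-selected KB-V1 MDR cells after 72 h, 37 degrees C compound exposure. Medium: phenol-red-free DMEM, 10% FBS. Values from fitted concentration-response curves.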
Each line names hits and unclear results; the compound was inactive in the other large screens; ! = a repeat was not active. A selection: hits, their analogues and other compounds. The true share with any hit is near 6.7%. Unless noted, the call rests on the fitted dose curve; in most records, active means well fitted curve in the direction sought with a large enough effect; inconclusive means small, poorly fitted or top-dose-only effect, or another doubt; inactive means no such curve, though single readings can be large; an effect the other way counts as inactive or inconclusive.

Cc1cc(C)cc(NC(=O)C(=O)NCC(c2cccnc2)N2CCc3ccccc32)c1 (stereo not drawn)	none (no result: MCF10A rereplic, SW480 rereplic)
O=C(CSc1ncn(-c2ccccc2)n1)Nc1nc(-c2ccccc2)cs1	none
O=C(COc1ccc(C(=O)c2ccccc2)cc1)NCC1CCCCC1	MCF10A rereplic 18µM
Cc1cc(C(=O)c2ccc3ccccc3c2)c(C)o1	none
COc1cccc(CN(C)CC(=O)Nc2cccc(S(=O)(=O)N(C)c3ccccc3)c2)c1OC	MCF10A rereplic inconclusive, KB-3-1 cytotox inconclusive, KB-V1 cytotox 2.6µM
CNC[C@@H]1Oc2ccc(NS(=O)(=O)c3ccc(OC)cc3)cc2CC(=O)N([C@H](C)CO)C[C@@H]1C	none
Cc1ccc(-c2nnc(-c3ccccc3)c(N3CCOCC3)n2)cc1	MCF10A rereplic inconclusive, SW480 rereplic inconclusive, KB-3-1 cytotox inconclusive, KB-V1 cytotox 5.8µM
CCCCN1C=C(C(=O)OC)C(c2ccccc2Cl)C(C(=O)OC)=C1	MCF10A rereplic 7.3µM, SW480 rereplic inconclusive
CC1(C)CC(=Cc2cc(O)ccc2[N+](=O)[O-])C(=O)c2ccccc21	KB-3-1 cytotox inconclusive, PINK1 expr mod 20µM, KB-V1 cytotox inconclusive (no result: MCF10A rereplic, SW480 rereplic)
COCCCn1cc(CN2CC(N3CCSCC3)CS2(=O)=O)nn1 (stereo not drawn)	none (no result: MCF10A rereplic, SW480 rereplic)
CN(C)CCCNC(=O)c1cccc(-c2cnc3cccnn23)c1	none (no result: MCF10A rereplic, SW480 rereplic)
COc1ccc(C(C)(C)C)cc1NC(=O)Nc1ccc2c(c1)OCO2	MCF10A rereplic inconclusive, SW480 rereplic inconclusive, KB-V1 cytotox 23µM
O=C(NCc1ccccc1)c1cc(=O)nc2sc(-c3ccccc3)nn12	KB-3-1 cytotox inconclusive, KB-V1 cytotox 13µM
C=CCCC(=O)N1C[C@H]2CON(C)[C@H]2C[C@H]1c1ccc(N2CCCCC2)cc1	none (no result: MCF10A rereplic, SW480 rereplic)
O=C1c2oc3ccc(F)cc3c(=O)c2C(c2ccccc2)N1CC1CCCO1 (stereo not drawn)	KB-V1 cytotox 8.2µM
Cc1ccc(OCCCn2c(-c3ccc(Cl)cc3)nc3ccccc3c2=O)c(C)c1	KB-V1 cytotox inconclusive (no result: MCF10A rereplic, SW480 rereplic)
COc1ccc(-c2cn(-c3ccc(Cl)cc3)c3[n+]2CCCCC3)cc1	MCF10A rereplic inconclusive, KB-3-1 cytotox 9.2µM
CC1=C(C(=O)N(C)C)CC(CC(=O)NCCCCc2ccccc2)C(=O)N1CCCN1CCCC1=O (stereo not drawn)	none (no result: MCF10A rereplic, SW480 rereplic)
O=C(Cn1cc(C(F)(F)F)ccc1=O)NCC1CCCO1 (stereo not drawn)	none
CCCCCCNC(=O)C(C#N)c1nc2ccccc2nc1N1CCCC1 (stereo not drawn)	MCF10A rereplic 13µM, SW480 rereplic inconclusive
CCc1ccc(NC(=O)c2ccc3c(O)c(S(=O)(=O)c4ccccc4)c(=O)[nH]c3c2)cc1	none (no result: MCF10A rereplic, SW480 rereplic)
COc1cc(Cl)c(C)cc1NC(=O)COC(=O)c1ccc(CN2CCCC2=O)cc1	none
Oc1ccccc1C1CCCCC1c1ccccc1 (stereo not drawn)	none
CCCCNc1c2c(nc3c(-c4ccccc4)c(C)nn13)CCC2	KB-V1 cytotox 23.1µM
Brc1ccc2c(c1)C(c1cccs1)=NNC(c1cccnc1)=N2	KB-V1 cytotox 21µM
O=C1c2ccccc2C(=O)c2c(NCc3cccnc3)cccc21	KB-V1 cytotox 8.2µM
CCc1nc2ccccc2n1Cc1ccccc1OC	KB-3-1 cytotox inconclusive, KB-V1 cytotox 14.6µM
COc1ccccc1-c1cc(C(F)(F)F)nc(S(=O)(=O)CCCC(=O)N2CCOCC2)n1	MCF10A rereplic 3.3µM, SW480 rereplic inconclusive, KB-3-1 cytotox 16µM, KB-V1 cytotox inconclusive
OCc1nc2ccccc2n1CC(O)Cn1ccc2ccccc21 (stereo not drawn)	KB-3-1 cytotox inconclusive, KB-V1 cytotox 20.6µM
CCS(=O)(=O)C1=NN2C(=N)/C(=C\c3ccc(OCCOc4cccc(OC)c4)c(OC)c3)C(=O)N=C2S1	MCF10A rereplic inconclusive
CNC(=O)c1cn2c3c(ccc(Cl)c3c1=O)OC(C)C2 (stereo not drawn)	none
CC1=CC(C)(C)N2C(=O)C3(SCC(=O)N3c3ccc(F)cc3)c3cc(C)cc1c32 (stereo not drawn)	KB-3-1 cytotox inconclusive, PINK1 expr mod inconclusive, KB-V1 cytotox 16µM
O=C(Cc1ccccc1)Nc1cccc(-c2nnc(-c3ccco3)o2)c1	MCF10A rereplic inconclusive
CCCCCCCCCC[n+]1cccc2c3ccccc3ccc21	KB-3-1 cytotox 1.2µM, PINK1 expr mod inconclusive
C=C1CC(COc2cc(=O)oc3ccccc23)(c2ccccc2)OC1=O (stereo not drawn)	MCF10A rereplic 2.6µM, KB-3-1 cytotox 10µM, KB-V1 cytotox inconclusive
CCOc1ccc(-n2nc3ccc(NC(=O)COc4ccccc4C)cc3n2)cc1	none (no result: MCF10A rereplic, SW480 rereplic)
COc1ccc(-c2ccc(-c3noc(C)n3)c(OC)n2)cc1	PINK1 expr mod 16µM
CCOC(=O)c1cc(CC)sc1/N=C/c1c(O)ccc2ccccc12	MCF10A rereplic inconclusive, KB-3-1 cytotox inconclusive
CCN(CC)CCCNC(=O)c1ccc(-c2nc(CN3CCc4ccccc43)c(C)o2)cc1	KB-3-1 cytotox inconclusive, KB-V1 cytotox inconclusive (no result: MCF10A rereplic, SW480 rereplic)
CC(C)(C)n1c(O)c2n(c1=O)Cc1ccccc1N=C2c1ccccc1	none (no result: MCF10A rereplic, SW480 rereplic)
CCN(CC)C(=O)CSc1nc2ccccc2c(=O)n1OC(C)C	KB-V1 cytotox 2.59µM
COc1cc(NC(=O)c2cccc3c(-c4cnn(C)c4)coc23)cc(OC)c1OC	KB-V1 cytotox inconclusive (no result: MCF10A rereplic, SW480 rereplic)
COc1ccc(C2=Nn3c(nnc3-c3ccccc3OC)SC2)cc1OC	MCF10A rereplic 0.366µM, SW480 rereplic 0.366µM, KB-3-1 cytotox 0.013µM, KB-V1 cytotox 1.16µM!
CCOC(=O)c1cc(-c2ccccc2)sc1NC(=O)C(C)OC(=O)c1cccnc1OCC (stereo not drawn)	MCF10A rereplic inconclusive, SW480 rereplic 2.91µM
O=C(/C=C/c1c(F)cccc1Cl)N1CCOCC1	none
CCN(CC)S(=O)(=O)c1cccc(C(=O)OCC(=O)NCCN2C(=O)CSC2=O)c1	KB-V1 cytotox inconclusive
CCc1c(C)sc(NC(=O)OC)c1C(N)=O	none
CNC(=S)Nc1ccc(-c2nc3ccc(C)cc3s2)cc1	MCF10A rereplic 22µM, SW480 rereplic inconclusive
CCOc1ccc(-c2noc([C@@H]3O[C@H](CO)[C@@H](O)[C@H]3O)n2)cc1	none (no result: MCF10A rereplic, SW480 rereplic)
Cc1ccc(COc2ccc(CNCCCN3CCCCCC3=O)cc2)cc1	MCF10A rereplic inconclusive, SW480 rereplic 18µM, KB-3-1 cytotox inconclusive
CCCCOc1cccc(-c2cc(C(=O)NNC(=S)NCC)c3ccccc3n2)c1	KB-V1 cytotox 20.6µM
S=C(Nc1ccccc1)Nc1ccc(Cl)cn1	none

Screens deposited in PubChem BioAssay by National Center for Advancing Translational Sciences (NCATS).
